An excerpt weighted towards active compounds, which were near 27% of everything screened.
CYP2C19 activ: activators of human cytochrome P450 2C19; 96,000 tested, under 10 active; recombinant CYP2C19, luciferin-H EGE luminescence; hits give high values; 0 = fully inhibited enzyme, 1 = untreated enzyme; AID 1025; activation factor at 5 µM; P33261;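 active = activation factor of at least 2 at 5 µM in the primary screen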
Target sequence (P33261 whole entry, looked up): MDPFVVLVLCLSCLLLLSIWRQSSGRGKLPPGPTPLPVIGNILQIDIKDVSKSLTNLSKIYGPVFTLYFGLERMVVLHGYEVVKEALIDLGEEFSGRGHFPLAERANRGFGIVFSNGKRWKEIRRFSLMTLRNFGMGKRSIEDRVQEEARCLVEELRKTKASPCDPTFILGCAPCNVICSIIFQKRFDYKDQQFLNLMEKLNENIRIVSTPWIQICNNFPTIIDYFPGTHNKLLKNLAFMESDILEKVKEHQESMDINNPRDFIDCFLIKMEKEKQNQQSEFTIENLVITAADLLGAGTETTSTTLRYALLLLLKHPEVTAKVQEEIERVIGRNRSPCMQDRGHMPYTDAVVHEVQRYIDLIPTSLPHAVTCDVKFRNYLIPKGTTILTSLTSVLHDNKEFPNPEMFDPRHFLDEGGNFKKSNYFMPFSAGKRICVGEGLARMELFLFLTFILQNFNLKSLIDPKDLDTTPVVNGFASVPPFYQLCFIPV
CYP2C9 inh: blocks human cytochrome P450 2C9; P11712; CYP2C9 Supersomes, luciferin-H conversion, luminescence; inhibition, % at 5 µM; 20% of 96,000 active; AID 777;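 active = blocking of liver enzyme CYP2C9 beyond about 50% at 5 µM, limit read from the data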
Cav32 inh: inhibitors of human Cav3.2 T-type calcium channel; Cav3.2-expressing cells, Fluo-4 calcium fluorescence FDSS; hits give low values; 4% of 100,000 active; B-score at 10 µM; O95180;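 active = single-dose well whose peak fluorescence ratio is a statistical outlier from its plate by either plate-standardised score or position-corrected B-score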
PTK2B oligo ant: blocks oligomerization of human Pyk2 in cells | Q14289 | Q293 cells, Pyk2 FERM NanoBiT luminescence; hits give low values | z-score (the deposit names both 25 µM and 10 µM) | 0.83% of 99,000 active | AID 1347419;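 active = Z-score of -3 or lower, scaled per plate to the spread of control and sample wells; inactive = z-score above -3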;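 note: negative z-score means lost luminescence so less FERM oligomerization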
CYP2C9 act: CYP2C9 (human) activation. P11712. recombinant CYP2C9, luciferin-H conversion, luminescence; hits give high values; factor 1 = untreated enzyme, 0 = blocked. activation factor at 5 µM. 1.4% of 96,000 active. AID 1024;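 active = activation factor of 2 or more for CYP2C9 at a 5 µM dose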
CYP2C19 inhib: human CYP2C19 inhibition; CYP2C19 Supersomes, luciferin-H EGE luminescence, 30 min; 21% of 96,000 active; inhibition, % at 5 µM; P33261;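 active = CYP2C19 inhibition above a set limit at 5 µM in the primary screen, cut at about 50% in these data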
Large screens that a line does not name were inactive.

CCn1c(C(=O)N2CCC(C(=O)NCc3ccc4c(c3)OCO4)CC2)cc2sccc21	Cav32 inh -5.9 (no result: PTK2B oligo ant)
C/C=C\C=C/C(=O)Nc1cccc(C2=NOC3(C2)C[C@H](C(N)=O)N(C(=O)c2ccc(OC)cc2)C3)c1 (stereo partly specified)	none (no result: CYP2C19 activ, CYP2C9 inh, PTK2B oligo ant, CYP2C9 act, CYP2C19 inhib)
O=C(CC1CCCC1)Nc1ccc2c(c1)CCC2	CYP2C19 inhib 65.9
COc1ccccc1NC(=O)C1=C(C)Nc2nc(CCCO)nn2C1c1ccc2c(c1)OCO2 (stereo unspecified)	CYP2C9 inh 59
COC(=O)C1CSC(C(=O)OC)N1C(=O)Nc1ccc(Cl)c(Cl)c1 (stereo unspecified)	CYP2C9 inh 66.7, CYP2C19 inhib 61.3
COc1ccccc1NC(=O)CN1C(=O)NC(C)(C)C1=O	none
Cc1noc(C)c1Cn1nc(C(=O)O)c2ccccc2c1=O	CYP2C9 inh 80.5 (no result: Cav32 inh)
CC1CCCC(C)N1NC(=O)c1ccc(Cl)c(S(N)(=O)=O)c1 (stereo unspecified)	none (no result: PTK2B oligo ant)
COc1ccc(NC(=O)Cc2nc3ccccc3[nH]2)cc1	CYP2C19 inhib 66.8
C#Cc1ccc([C@@H]2C=C(C(=O)N3CCOCC3)O[C@H](OCC)[C@H]2CCCO)cc1	none (no result: CYP2C19 activ, CYP2C9 inh, PTK2B oligo ant, CYP2C9 act, CYP2C19 inhib)
O=C(CN1CCCCC1)Nc1ccc(NC(=O)c2ccc(Cl)cc2)cc1Cl	none
COc1cccc(NC(=O)N2CCCC2C(=O)NC2CC2)c1 (stereo unspecified)	none
Cc1ccc(-n2nnc3c(SCC(=O)NCc4ccco4)ncnc32)cc1	none (no result: CYP2C19 activ, CYP2C9 inh, CYP2C9 act, CYP2C19 inhib)
COC(=O)CN(CCc1ccccc1)S(=O)(=O)c1ccc(OC)c(OC)c1	CYP2C19 inhib 99
COc1ccc2c(c1)c(CCNNC(=O)C(C)(C)C)c(C)n2C(=O)c1ccc(Cl)cc1	none (no result: CYP2C19 activ, CYP2C9 inh, PTK2B oligo ant, CYP2C9 act, CYP2C19 inhib)
Cc1ccc(N(CC(O)CN2CCCC2)S(=O)(=O)c2ccc(C)cc2)cc1 (stereo unspecified)	none
COc1ccc(-c2nnc3n2N=C(C)CS3)cc1	none (no result: Cav32 inh)
Cc1ccc(NC(=O)C2CC=CCC2C(=O)N2CCCCC2)cc1 (stereo unspecified)	none
Cc1ccc(-n2nc(C)c3c(C)cc(=O)[nH]c32)cc1	none
Cc1oc2c(C)c3oc(=O)c4c(c3cc2c1C)CCCC4	CYP2C9 inh 50, CYP2C19 inhib 96
COCc1[nH]nc2c1C(c1cc(OC)c(O)c(OC)c1)C(C#N)=C(N)O2 (stereo unspecified)	none
COC(=O)CCC(=O)c1oc2ccc(Cl)cc2c1NC(=O)CCCN1C(=O)c2ccccc2C1=O	CYP2C9 inh 79.9, CYP2C19 inhib 67.0
CCOC(=O)Nc1cccc(Cl)c1C	none
COC(=O)Nc1ccc(S(=O)(=O)Nc2ccc(C)cc2)cc1	none (no result: PTK2B oligo ant)
CNc1nc(Sc2ccc(C)cc2)cc(C(F)(F)F)n1	none
CCCCN(NC(C)=O)c1nc(Cl)nc(NC(C)C)n1	none
CC(NC(=O)CCCCCN1C(=O)c2ccccc2C1=O)c1ccc2c(c1)CCCC2 (stereo unspecified)	CYP2C9 inh 91.5, Cav32 inh -3.66
CCOc1ccc(S(=O)(=O)Nc2ccccc2C(=O)Nc2ccccc2N2CCOCC2)cc1	CYP2C9 inh 68.9, PTK2B oligo ant -3.13, CYP2C19 inhib 84.5
CC(C)C[C@H](NC(=O)Nc1ccccc1F)C(=O)O	none
Cc1oc(-c2ccc(Cl)cc2)nc1CN1CCC(C(=O)NCCCN2CCOCC2)CC1	none
CCc1ccc(C2CC(=O)N3CN(c4ccccc4)CSC3=C2C#N)cc1 (stereo unspecified)	CYP2C9 inh 53 (no result: PTK2B oligo ant)
CCS(=O)(=O)NCCc1csc(-c2ccccc2)n1	CYP2C19 inhib 72.8
COc1ccc(OC)c2c(C)cc(N3CCCN(C)CC3)nc12	none
CC(=O)c1cccc(NC(=O)CN2C(=O)C3C4C=CC(C4)C3C2=O)c1 (stereo unspecified)	CYP2C9 inh 72.1, CYP2C19 inhib 95.4
Cc1cc(N2CCCCCC2)nc2ccc(F)cc12	none (no result: CYP2C19 activ, CYP2C9 inh, CYP2C9 act, CYP2C19 inhib)
Clc1ccc(CNc2nc(N3CCOCC3)nc(N3CCOCC3)n2)cc1	CYP2C9 inh 75.4, CYP2C19 inhib 77.1
COCCNC(=O)Cn1nc(C(F)(F)F)cc1C	none
CCOP(=O)(c1ccccc1)c1nc(-c2ccccc2Cl)oc1N1CCCCC1 (stereo unspecified)	Cav32 inh -11 (no result: CYP2C19 activ, CYP2C9 inh, CYP2C9 act, CYP2C19 inhib)
Cc1[nH]c(=O)[nH]c(=O)c1S(=O)(=O)N1CCCC(C(=O)NCc2ccco2)C1 (stereo unspecified)	CYP2C9 inh 97, CYP2C19 inhib 74
O=C(NCCc1ccc(Cl)cc1)C1CCN(S(=O)(=O)N2CCCC2)CC1	none (no result: Cav32 inh)
O=C(NC1CCCCC1)C1CCN(S(=O)(=O)N2CCOCC2)CC1	none
COC(=O)C1=C(CN2CCc3ccccc32)NC(=O)NC1c1cc(C)ccc1C (stereo unspecified)	none (no result: Cav32 inh)
Cc1ccc(S(=O)(=O)[N-]c2nc3ccccc3nc2-n2cc[n+](CCC(C)C)c2)cc1	CYP2C9 inh 94.4, CYP2C19 inhib 56.2
COc1ccc(OC)c(C2C(C(C)=O)=C(O)C(=O)N2Cc2cccnc2)c1 (stereo unspecified)	none
CCc1cccc(NC(=O)CS(=O)Cc2nc(-c3ccc(C)cc3)oc2C)c1 (stereo unspecified)	CYP2C9 inh 88.3, Cav32 inh -6.69, CYP2C19 inhib 76.6 (no result: PTK2B oligo ant)
CCCN(CCC)C(=O)CC(c1ccccc1)c1cc(C)ccc1O (stereo unspecified)	CYP2C9 inh 52.8, Cav32 inh -5.93
O=[N+]([O-])c1cccc(Cl)c1NCCNS(=O)(=O)c1ccccc1	CYP2C9 act 2, CYP2C19 inhib 60
CCOC(=O)Nc1ccc2c(c1)N(C(=O)C(C)N1CCCC1)c1ccccc1CC2 (stereo unspecified)	none
O=C(NNC(=O)c1sccc1-n1cccc1)c1ccc(Cl)cc1	CYP2C9 act 2.7
CCOC(=O)c1ccc(N2CSC3=C(C#N)C(c4cccs4)CC(=O)N3C2)cc1 (stereo unspecified)	CYP2C9 inh 94, CYP2C19 inhib 90 (no result: PTK2B oligo ant)
COc1ccccc1CNC(=O)N[C@@H](Cc1ccccc1)C(=O)O	CYP2C19 inhib 70
COC(=O)c1ccc(NC(=O)CN2C(=O)C3C4C=CC(C4)C3C2=O)cc1 (stereo unspecified)	none
CNc1nc(-c2ccccc2)cc(C(F)(F)F)c1C#N	none
CC1(C(=O)NC2CCCC2)CCC(=O)N1CCC1=CCCCC1 (stereo unspecified)	none
O=C(c1ccco1)N1CCN(Cc2ccc(Cl)cc2)CC1	none (no result: Cav32 inh)
CCC(Sc1nc2ccc(N)cc2s1)C(=O)Nc1nccs1 (stereo unspecified)	CYP2C9 inh 62.0, CYP2C19 inhib 77.0

Source: PubChem BioAssay (several laboratories)
